“And” between values parts separate entries of the source, which are not always exact repeats. Equal values may be shown once. Inconclusive results are not listed. Values without a mark were called inactive. The source made the active and inactive calls. The call rests on the fitted dose curve; in most records, active means well fitted curve in either direction with a large enough effect (not every such curve was filed as active); inconclusive means small, poorly fitted or top-dose-only effect, or another doubt; inactive means flat fitted curve, though single readings scatter.
On the % scale 0 is the no-effect control and ±100 the full control effect.

The first assay can be described thus: Stat Signaling Pathway (AID 446). To be noted: ME-180 SIE beta-lactamase reporter, IL-6 stimulated, 5 h; at 17.2 µM (top of the series). The procedure: NCGC Assay Overview: The IL-6/STAT signaling pathway was assayed in ME-180 cervical carcinoma cells by a beta-lactamase reporter gene controlled by a STAT Inducible Element (SIE). This reporter is induced by IL-6 at 40 pM AC50 and inhibited by the pan JAK inhibitor, 2-(1,1-Dimethylethyl)-9-fluoro-3,6-dihydro-7H-benz[h]-imidaz[4,5-f]isoquinolin-7-one, at approximately 10 nM AC50. Plated cells were incubated overnight and on the following day, stimulated with 40 pM IL-6 for 5 hrs. The assay was screened at the AC50 of IL-6 activation to identify both inhibitors and activators of IL-6/STAT signaling.
NCGC Assay Protocol Summary: Cells were trypsinized, washed in assay medium (AM, OPTI MEM with 0.5% fetal bovine serum, 0.1 mM nonessential amino acids, 1 mM sodium pyruvate, 10mM HEPES pH 7.3, 100U/ml penicillin, and 100 ug/ml streptomycin) and suspended at 6 x 10e5/ml in AM. Approximately […] cells in 5 uL/well was dispensed into 1536 well plates and the cells were incubated overnight at 37 C. 23 nL of compound were delivered by a pin tool and 1 uL of IL-6 (40 pM final concentration in AM) was added. After centrifugation at 1000 rpm for less than a minute, plates were incubated at 37C for 5 hrs. One uL of detector mix (LiveBLAzerTM, Invitrogen) was added, the plates incubated at room temperature for 2.5 hrs, and fluorescence intensity at 460 and 530 nm emission was measured at 405 nm excitation by an Envision (Perkin Elmer) or Safire II (Tecan). Data were normalized by GeneData to the controls for AC90 stimulation (300 pM IL-6) and to AC90 inhibition (125 nM Jak inhibitor, 40 pM IL-6 in AM).
For the compound `CC[C@H]1CN2CCc3cc(OC)c(OC)cc3[C@@H]2C[C@@H]1C[C@H]1NCCc2cc(OC)c(OC)cc21`, the activity, negative = inhibition was -96.7% (active).

In the case of `CNCCC(Oc1ccc(C(F)(F)F)cc1)c1ccccc1` (stereo not given), the activity, negative = inhibition is 4.05%.

On to `CCCCN1CCCC[C@H]1C(=O)Nc1c(C)cccc1C`, for which the activity, negative = inhibition is 1.67%.

Consider `Nc1ccc(S(=O)(=O)Nc2nccs2)cc1`, for which the activity, negative = inhibition is -1.46%.

As for `CN(C)CCCN1c2ccccc2CCc2ccccc21`, the activity, negative = inhibition is 2.6% and 1.4%.

Take `C[C@H](N)[C@H](O)c1cccc(O)c1`: the activity, negative = inhibition is 4.65%.

Consider `CC(=O)c1ccc2c(c1)N(CCCN(C)C)c1ccccc1S2`, for which the activity, negative = inhibition was -0.766%.

Turning to `CN1[C@@H]2CC(OC(=O)[C@H](CO)c3ccccc3)C[C@H]1[C@@H]1O[C@@H]12` (stereo not given in full), the activity, negative = inhibition is 3.51%.

Consider `N=c1c[n+](N2CCOCC2)[n-]o1`, for which the activity, negative = inhibition is 4.68%.

Regarding `CCN(CC)CCOC(=O)C1(C2CCCCC2)CCCCC1`, the activity, negative = inhibition is 0.488% and 9.07%.

Consider `COc1ccc(Cl)cc1C(=O)NCCc1ccc(S(=O)(=O)NC(=O)NC2CCCCC2)cc1`, for which the activity, negative = inhibition was -3.96% and -3.07%.

On to `Cc1cc2c(cc1S(N)(=O)=O)S(=O)(=O)CCC2`, for which the activity, negative = inhibition is -10.1%.

`CCC(=O)c1ccc(O)cc1`: the activity, negative = inhibition is -0.905%.

Turning to `COC(=O)C1=C(C)NC(C)=C(C(=O)OC)C1c1ccccc1[N+](=O)[O-]`, the activity, negative = inhibition was -12.5% and -20.9%.

Consider `c1ccc2c(CC3=NCCN3)cccc2c1`, for which the activity, negative = inhibition is 6.58% and 9.6%.

For `CCN(CC)CCNC(=O)c1cc(Cl)c(N)cc1OC`, the activity, negative = inhibition was 16.4% and -2.07%.

For the compound `CCCCN(CCCC)CCCOC(=O)c1ccc(N)cc1`, the activity, negative = inhibition is -8.33% and 3.52%.

For `Cc1c(Cl)cccc1Nc1ccccc1C(=O)O`, the activity, negative = inhibition is -15.1% and -25.4%.

On to `Cc1cc(N)c2ccccc2[n+]1CCCCCCCCCC[n+]1c(C)cc(N)c2ccccc21`, for which the activity, negative = inhibition was -1.05%.

For the compound `OCC(O)CN1CCN(c2ccccc2)CC1` (stereo not given), the activity, negative = inhibition is 10.1%.

Turning to `CNCCCC1c2ccccc2C=Cc2ccccc21`, the activity, negative = inhibition was -10.4% and -15.8%.

For the compound `c1ccc(CN(CC2=NCCN2)c2ccccc2)cc1`, the activity, negative = inhibition was -2.58% and 2.91% and -16.4%.

For `C[C@]12C[C@H](O)[C@H]3[C@@H](CCC4=CC(=O)CC[C@@]43C)[C@@H]1CC[C@@H]2C(=O)CO`, the activity, negative = inhibition was 3.29%.

For the compound `Nc1ccc(S(=O)(=O)NC(=O)c2ccccc2)cc1`, the activity, negative = inhibition was -0.201% and -5.16%.

Regarding `CCCCOc1cc(C(=O)OCCN(CC)CC)ccc1N`, the activity, negative = inhibition is -0.0669%.

On to `CC1=C(CC(=O)O)c2cc(F)ccc2/C1=C\c1ccc(S(C)=O)cc1` (stereo not given), for which the activity, negative = inhibition is 0.939%.

For the compound `C[C@]12CC[C@@H]3c4ccc(O)cc4CC[C@H]3[C@@H]1CCC2=O`, the activity, negative = inhibition is -23.3%.

Still in this assay, the particulars now being: ME-180 (cervical carcinoma) SIE beta-lactamase reporter, IL-6 stimulated, 5 h; at 38 µM (top of the series).
For `CC1=C(CC(=O)O)c2cc(F)ccc2/C1=C\c1ccc(S(C)(=O)=O)cc1`, the activity, negative = inhibition was -25.4%.

For the compound `N=c1c[n+](N2CCOCC2)[n-]o1`, the activity, negative = inhibition was -10.2%.

As to `CCN(CC)CCOC(=O)C1(C2CCCCC2)CCCCC1`, the activity, negative = inhibition was -26%.

Consider `COc1ccc(Cl)cc1C(=O)NCCc1ccc(S(=O)(=O)NC(=O)NC2CCCCC2)cc1`, for which the activity, negative = inhibition is 4.48%.

Regarding `COC(=O)C1=C(C)NC(C)=C(C(=O)OC)C1c1ccccc1[N+](=O)[O-]`, the activity, negative = inhibition was -13.9%.

As to `CCCn1cnc2c1c(=O)n(CCCCC(C)=O)c(=O)n2C`, the activity, negative = inhibition is 10.7%.

As to `Nc1cc(=O)[nH]c(N)n1`, the activity, negative = inhibition is 1.02%.

Take `CCN(CC)CCNC(=O)c1cc(Cl)c(N)cc1OC`: the activity, negative = inhibition was -26.6%.

`CC(C)C(=O)c1c(C(C)C)nn2ccccc12`: the activity, negative = inhibition was 2.52%.

In the case of `Cc1cc(N)c2ccccc2[n+]1CCCCCCCCCC[n+]1c(C)cc(N)c2ccccc21`, the activity, negative = inhibition is -10.8%.

As to `CNCCCC1c2ccccc2C=Cc2ccccc21`, the activity, negative = inhibition is -9.63%.

`CCCCCCCCCCCCCCCC(=O)NCCO`: the activity, negative = inhibition is -2.15%.

Consider `CC1=C(CC(=O)O)c2cc(F)ccc2/C1=C\c1ccc(S(C)=O)cc1` (stereo not given), for which the activity, negative = inhibition is 9.67%.

The values above are taken from PubChem BioAssay (NCATS).
